30 compounds from PubChem BioAssay (NCATS) can be followed below.

Records with an inconclusive call do not appear. Entries that show only a call come without a potency. Active and inactive are the calls of the source. Unless noted, calls come from the whole dose curve; as a rule, active = well fitted curve in the direction sought with a large enough effect; inconclusive = small, poorly fitted or top-dose-only effect, or another doubt; inactive = no such curve, though single readings can be large; an effect the other way counts as inactive or inconclusive.

Test [1] deals with Methanococcus maripaludis chaperonin (MmCpn) (UniProt Q6LX38). The test is described as follows: High-Throughput Screening for Modulators of Cytosolic Chaperonin Activity: MmCpn Primary Screen (AID 488978).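 Note: 50 nM MmCpn enzyme hydrolysing 30 µM ATP at 37 °C.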 In outline:
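Measures ATPase turnover of the M. maripaludis chaperonin (50 nM final) against 30 uM ATP over 10 min at 37C, with compound added 5 min beforehand at room temperature. ADP is quantified by HTRF immunodetection.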

Test [2] deals with D(1A) dopamine receptor (Homo sapiens) (UniProt P21728). The test is described as follows: HTS Assay for Allosteric Agonists of the Human D1 Dopamine Receptor: Primary Screen for Agonists (AID 488981). In outline: (§1)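 Tetracycline-induced HEK293 Trex D1 cells with forced coupling to calcium, loaded with no-wash calcium dye; kinetic fluorescence read 180 s after compound addition for agonism, then a further 180 s after an EC20 dopamine challenge for potentiation.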
D(1A) dopamine receptor (Homo sapiens), sequence (P21728 whole entry, looked up): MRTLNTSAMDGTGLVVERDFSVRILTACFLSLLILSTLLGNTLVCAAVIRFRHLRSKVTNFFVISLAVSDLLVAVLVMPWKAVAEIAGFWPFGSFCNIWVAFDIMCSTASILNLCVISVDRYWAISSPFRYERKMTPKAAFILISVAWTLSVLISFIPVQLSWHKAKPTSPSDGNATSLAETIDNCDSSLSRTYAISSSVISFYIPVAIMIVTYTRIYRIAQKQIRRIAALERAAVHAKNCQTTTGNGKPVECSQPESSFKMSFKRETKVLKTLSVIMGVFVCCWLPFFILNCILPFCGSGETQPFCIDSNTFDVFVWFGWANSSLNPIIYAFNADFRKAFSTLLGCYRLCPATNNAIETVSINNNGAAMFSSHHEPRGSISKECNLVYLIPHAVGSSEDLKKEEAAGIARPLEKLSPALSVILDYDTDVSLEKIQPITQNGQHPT

Test [3] has the same target. The test is described as follows: HTS Assay for Allosteric Agonists of the Human D1 Dopamine Receptor: Primary Screen for Potentiators (AID 488982). In outline: as §1
Test [4] shares this target. The test is described as follows: HTS Assay for Allosteric Agonists of the Human D1 Dopamine Receptor: Primary Screen for Antagonists (AID 488983).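 Note: calcium flux response to an EC80 dopamine challenge measured with no-wash dye; nearly all actives have a fitted effect of over 65% in size.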 In outline: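 Cells are induced with tetracycline and incubated overnight at 30 C, then loaded with calcium dye for 30 to 90 minutes at room temperature. Compound addition is followed by a 180 s read, then an EC80 dopamine addition and another 180 s read.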

Test [5] deals with ATPase family AAA domain-containing protein 5 (Homo sapiens) (UniProt Q96QE3). The test is described as follows: Validation screen for small molecules that inhibit ELG1-dependent DNA repair in human embryonic kidney (HEK293T) cells expressing luciferase-tagged ELG1 (AID 493107).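 Note: cells co-treated with the DNA-damaging agent 5-fluorouridine alongside compound; series mostly up to about 46 µM; inhibitors lower the ELG1-luciferase luminescence signal; nearly all actives have a fitted effect of over 70% in size.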 In short, it runs like this: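 Luminescence from ONE-Glo, developed 30 min at room temperature, served as read-out of ELG1-luciferase levels. Beforehand, reporter HEK293T cells received 5-fluorouridine plus test compound for 16 hr at 37 °C.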

The nature of test [6]: Nrf2 qHTS screen for inhibitors: Validation (AID 493153; active = well fitted inhibition curve with a large enough effect in the main read-out, with a control signal flat, not every such curve was filed as active). The settings on record: Potency: luciferase luminescence; viability change: measured here: cytotoxicity max response. In short, it runs like this:
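Luminescence from an ARE-firefly luciferase reporter in A549 cells gives Nrf2 inhibition; an earlier CellTiter-Fluor fluorescent read flags cytotoxicity. Cells in 5% FBS OPTI-MEM received compound dilution series for 18-24 h at 37°C.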
On the technique in general: In qHTS, concentration-response curves come from the screen itself.

The nature of test [7]: qHTS for Inhibitors of Cell Surface uPA Generation: Validation Assay (AID 493164). In short, it runs like this: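 RAW 264.7 cells (4000/well) were plated overnight, then exposed for 18 h at 37 C, 5% CO2 to compounds in a 7-point 1:5 titration (2.45 nM–38.3 uM final). Intracellular ATP was read by ATP-Lite luminescence.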
Test [8] addresses Peptidyl-prolyl cis-trans isomerase NIMA-interacting 1 (Homo sapiens) (UniProt Q13526). The test is described as follows: qHTS Validation Assay to Find Inhibitors of Pin1 (AID 504536; active = well fitted inhibition curve with a large enough effect in the polarisation, with a control signal flat, not every such curve was filed as active; the % refers to the polarisation). In outline:
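Fluorescence polarization competition: compounds (titration) displace HiFluor-488-labeled Pin1-1b peptide from Pin1 (0.3 uM final) in pH 7.5 HEPES buffer with DTT, 10 min at room temperature; %Activity normalized to no-enzyme wells, curves fitted.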

In test [9] the target is Phosphoglycerate kinase, glycosomal (Trypanosoma brucei brucei) (UniProt P07378). The test is described as follows: qHTS Validation Assay to Find Inhibitors of Phosphoglycerate Kinase (AID 504547). In short, it runs like this: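 PGK activity was coupled to GAPDH (100nM final), which generates the unstable substrate 1,3-bisphosphoglycerate in-well. Reactions ran 60 minutes at room temperature in 100mM TEA pH 7.6, 5mM MgCl2, 0.01% Tween-20, then Kinase-Glo Plus luminescence was read.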
Phosphoglycerate kinase, glycosomal (Trypanosoma brucei brucei), sequence (P07378 whole entry, looked up): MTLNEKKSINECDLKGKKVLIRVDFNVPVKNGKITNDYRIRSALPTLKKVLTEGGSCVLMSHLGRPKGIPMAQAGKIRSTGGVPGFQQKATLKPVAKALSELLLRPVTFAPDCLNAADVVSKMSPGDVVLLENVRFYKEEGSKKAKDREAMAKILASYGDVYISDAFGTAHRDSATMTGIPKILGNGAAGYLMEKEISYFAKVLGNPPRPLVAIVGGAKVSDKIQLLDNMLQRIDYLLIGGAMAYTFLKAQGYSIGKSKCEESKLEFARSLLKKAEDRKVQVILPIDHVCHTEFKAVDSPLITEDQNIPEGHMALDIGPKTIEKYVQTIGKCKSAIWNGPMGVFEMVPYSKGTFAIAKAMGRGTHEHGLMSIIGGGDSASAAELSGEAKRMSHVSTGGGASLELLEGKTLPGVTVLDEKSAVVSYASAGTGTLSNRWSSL

The target of test [10] is phosphoglycerate mutase (Leishmania major) (UniProt Q4Q090). The test is described as follows: qHTS Validation Assay to Find Inhibitors of Phosphoglycerate Mutase (AID 504548).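 Note: end-point luminescence from Kinase-GloPlus after the PGAM reaction; series mostly up to about 58 µM.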 The settings on record: Potency: inhibition qHTS. In short, it runs like this: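 L. major PGAM (1.25nM final) was added to substrate buffer and pinned compound, incubated 45 minutes at room temperature, then Kinase-GloPlus added; luminescence read after 10 minutes. Buffer: 100 mM TEA pH 7.6, 5 mM MgCl2, 0.01% Tween-20.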
phosphoglycerate mutase (Leishmania major), sequence (Q4Q090 1-553): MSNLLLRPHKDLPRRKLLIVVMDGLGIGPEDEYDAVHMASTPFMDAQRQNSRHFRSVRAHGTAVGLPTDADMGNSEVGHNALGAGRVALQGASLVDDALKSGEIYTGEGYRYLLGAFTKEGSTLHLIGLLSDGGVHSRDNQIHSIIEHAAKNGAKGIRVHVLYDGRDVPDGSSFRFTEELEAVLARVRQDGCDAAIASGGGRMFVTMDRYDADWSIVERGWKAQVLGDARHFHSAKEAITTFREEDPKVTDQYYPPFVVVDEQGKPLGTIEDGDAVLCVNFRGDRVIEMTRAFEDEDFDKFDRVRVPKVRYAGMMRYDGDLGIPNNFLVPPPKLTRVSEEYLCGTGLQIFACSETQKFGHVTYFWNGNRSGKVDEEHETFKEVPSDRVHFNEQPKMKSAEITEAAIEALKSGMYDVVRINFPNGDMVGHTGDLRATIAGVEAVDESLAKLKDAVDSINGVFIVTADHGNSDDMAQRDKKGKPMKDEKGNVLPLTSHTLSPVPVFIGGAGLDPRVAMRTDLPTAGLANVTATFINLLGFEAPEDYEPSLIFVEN

Test [11] deals with Ubiquitin carboxyl-terminal hydrolase 1 (Homo sapiens) (UniProt O94782). The test is described as follows: Inhibitors of USP1/UAF1: Pilot qHTS (AID 504865). Note: nearly all actives have a fitted effect of over 35% in size. Note: potency is the fitted concentration of half-maximal effect. In short, it runs like this:
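Kinetic fluorescence assay: 1nM USP1/UAF1, 15 min compound preincubation, then 150nM Ub-Rho; 480/540 nm.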

A short description of test [12]: qHTS for Inhibitors of ATXN expression: Validation (AID 588378). Note: series mostly up to about 57 µM; nearly all actives have a fitted effect of over 75% in size. In short, it runs like this:
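Validation of ATXN2 expression inhibitors uses a cell-based luciferase fusion reporter in HEK293 cells, with 24 h compound exposure and paired viability (fluorescence) and reporter (luminescence) end-point reads.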

Test [13] deals with ATP-dependent 6-phosphofructokinase (Trypanosoma brucei brucei) (UniProt O15648). The test is described as follows: qHTS Assay to Find Inhibitors of T. brucei phosphofructokinase: hit validation (AID 492961).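 Note: luminescence reports ADP formed as PFK phosphorylates fructose-6-phosphate with ATP; series mostly up to about 51 µM.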 In outline: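 Compounds titrated; %activity normalized to 0x and 1x enzyme controls, curve-fitted. Readout: ADP-Glo luminescence after 45 min room-temperature reaction of 1.25 nM PFK, 0.1 mM ATP, 0.5 mM F6P, pH 8.0.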
ATP-dependent 6-phosphofructokinase (Trypanosoma brucei brucei), sequence (O15648 whole entry, looked up): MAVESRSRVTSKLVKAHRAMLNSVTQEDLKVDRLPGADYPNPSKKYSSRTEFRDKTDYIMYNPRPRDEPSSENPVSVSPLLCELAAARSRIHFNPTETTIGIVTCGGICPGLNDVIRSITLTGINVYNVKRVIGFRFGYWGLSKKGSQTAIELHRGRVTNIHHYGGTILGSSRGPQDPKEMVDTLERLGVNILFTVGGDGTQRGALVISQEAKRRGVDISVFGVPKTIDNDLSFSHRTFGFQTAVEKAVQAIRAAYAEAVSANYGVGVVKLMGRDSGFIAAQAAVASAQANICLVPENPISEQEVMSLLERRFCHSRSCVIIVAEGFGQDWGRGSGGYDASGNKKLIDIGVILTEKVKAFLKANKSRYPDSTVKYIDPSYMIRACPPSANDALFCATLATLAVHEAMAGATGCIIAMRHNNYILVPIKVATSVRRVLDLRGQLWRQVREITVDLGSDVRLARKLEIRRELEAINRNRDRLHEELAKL

Test [14] deals with Thyrotropin receptor (Homo sapiens) (UniProt P16473). The test is described as follows: qHTS Assay for Antagonists of the Thyroid Stimulating Hormone Receptor (AID 488980). Note: series mostly up to about 58 µM. In outline: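 Cells expressing human TSHR (HEK293) are dispensed in HBSS/HEPES containing 70 uM RO 20-1724, compound is added, then TSH at EC80 (4 nM final). Antibody in lysis buffer follows, 30 minutes at room temperature before HTRF detection.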
Thyrotropin receptor (Homo sapiens), sequence (P16473 whole entry, looked up): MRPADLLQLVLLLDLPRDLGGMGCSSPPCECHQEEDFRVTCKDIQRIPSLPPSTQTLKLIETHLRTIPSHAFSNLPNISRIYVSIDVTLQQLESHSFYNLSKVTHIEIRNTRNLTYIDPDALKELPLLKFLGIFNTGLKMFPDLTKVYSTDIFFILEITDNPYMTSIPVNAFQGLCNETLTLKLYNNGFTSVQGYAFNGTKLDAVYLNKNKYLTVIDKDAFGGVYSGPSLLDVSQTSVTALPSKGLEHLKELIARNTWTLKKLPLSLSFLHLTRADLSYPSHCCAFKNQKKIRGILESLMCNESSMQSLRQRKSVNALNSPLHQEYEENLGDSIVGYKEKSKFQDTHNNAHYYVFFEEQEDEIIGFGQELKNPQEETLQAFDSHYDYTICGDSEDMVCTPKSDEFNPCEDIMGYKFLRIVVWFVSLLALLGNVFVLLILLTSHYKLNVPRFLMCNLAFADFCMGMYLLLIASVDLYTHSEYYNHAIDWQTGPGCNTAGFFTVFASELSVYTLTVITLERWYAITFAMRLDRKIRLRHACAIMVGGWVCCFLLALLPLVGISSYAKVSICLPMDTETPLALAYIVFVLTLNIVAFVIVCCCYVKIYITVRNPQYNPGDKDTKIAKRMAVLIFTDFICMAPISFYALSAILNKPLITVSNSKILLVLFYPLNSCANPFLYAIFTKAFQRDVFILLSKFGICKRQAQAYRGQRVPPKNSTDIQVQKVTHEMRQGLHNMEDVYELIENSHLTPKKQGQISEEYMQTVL

Test [15] has as its target Thyrotropin-releasing hormone receptor (Homo sapiens) (UniProt P34981). The test is described as follows: qHTS for Small Molecule Agonists and Allosteric Enhancers of Human TRH Receptor: Validation Screen for Agonists (AID 493127;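 active = calcium activation more than 3 SD above the typical response in the agonist read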;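 note: intracellular calcium rise by fluo-8 fluorescence before TRH EC20 addition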). The settings on record: TRH receptor agonist cell assay; at 2 µM; stronger effect = higher value. In short, it runs like this:
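Cells 2000/well, 10% FCS, 18 h 33.5C/5% CO2 → fluo-8 Ca dye, RT 30 min–1.5 h → FDSS baseline 10 × 1 s → compound added → 230 cycles (1 s/cycle) agonist mode. TRH controls.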

Test [16] has as its target Galactokinase (Homo sapiens) (UniProt P51570). The test is described as follows: qHTS Validation Assay for Inhibitors of Human Galactokinase (GALK) (AID 493189). In short, it runs like this: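 Compounds were pin-transferred into ATP buffer, then GALK-galactose mix was added (final 5 nM enzyme, 100 uM galactose, 35 uM ATP). After 1 h at room temperature, remaining ATP was measured luminescently.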

A short description of test [17]: Validation screen for small molecules that induce DNA re-replication in SW480 colon adenocarcinoma cells (AID 504364). In outline:
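250 cells/well; compound pinned in; 48 hr, 37 C, 5% CO2; Hoechst added, 40 min; nuclear fluorescence imaged, 405 ex / 500-530 em; re-replication scored as increase in high-intensity nuclei.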

Test [18] can be described thus: Validation screen for small molecules that induce genotoxicity in human embryonic kidney (HEK293T) cells expressing luciferase-tagged ELG1 (AID 493106). In short, it runs like this: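 Luminescence from an ELG1-luciferase fusion serves as the read-out, rising when genetic stress elevates ELG1 protein. HEK293T reporter cells (2,000 per well) received 23 nL compound, incubated 16 hr at 37 °C, then ONE-Glo for 30 min at room temperature.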

Test [19] is described as follows: qHTS for Inhibitors of ATXN expression: Validation of Cytotoxic Assay (AID 588349). In outline: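 Read-out: ATP-based luminescence (CellTiter Glo) reflecting viability of HEK293 cells after 72 hr incubation at 37 degrees C with a concentration series of each compound.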

Ubiquitin carboxyl-terminal hydrolase 1 (Homo sapiens), sequence (O94782 whole entry, looked up): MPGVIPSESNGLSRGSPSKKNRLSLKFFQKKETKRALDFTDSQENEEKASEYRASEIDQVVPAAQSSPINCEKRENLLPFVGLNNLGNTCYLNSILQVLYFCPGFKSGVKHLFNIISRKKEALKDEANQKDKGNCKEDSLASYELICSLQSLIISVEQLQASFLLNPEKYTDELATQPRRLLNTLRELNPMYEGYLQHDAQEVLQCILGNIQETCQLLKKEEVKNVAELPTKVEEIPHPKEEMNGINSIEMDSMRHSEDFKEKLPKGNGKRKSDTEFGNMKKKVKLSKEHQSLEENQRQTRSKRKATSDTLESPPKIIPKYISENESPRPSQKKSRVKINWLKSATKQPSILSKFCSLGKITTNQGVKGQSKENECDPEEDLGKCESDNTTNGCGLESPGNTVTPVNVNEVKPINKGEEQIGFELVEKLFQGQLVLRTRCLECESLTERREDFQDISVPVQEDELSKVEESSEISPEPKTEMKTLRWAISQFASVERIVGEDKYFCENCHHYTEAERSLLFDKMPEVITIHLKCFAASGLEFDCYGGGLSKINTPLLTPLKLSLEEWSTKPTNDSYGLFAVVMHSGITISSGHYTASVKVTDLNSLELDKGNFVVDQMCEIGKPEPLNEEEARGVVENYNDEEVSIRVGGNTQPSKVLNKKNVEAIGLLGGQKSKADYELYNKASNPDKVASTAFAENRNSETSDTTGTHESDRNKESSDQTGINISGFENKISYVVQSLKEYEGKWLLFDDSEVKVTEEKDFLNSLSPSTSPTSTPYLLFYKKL
Galactokinase (Homo sapiens), sequence (P51570 whole entry, looked up): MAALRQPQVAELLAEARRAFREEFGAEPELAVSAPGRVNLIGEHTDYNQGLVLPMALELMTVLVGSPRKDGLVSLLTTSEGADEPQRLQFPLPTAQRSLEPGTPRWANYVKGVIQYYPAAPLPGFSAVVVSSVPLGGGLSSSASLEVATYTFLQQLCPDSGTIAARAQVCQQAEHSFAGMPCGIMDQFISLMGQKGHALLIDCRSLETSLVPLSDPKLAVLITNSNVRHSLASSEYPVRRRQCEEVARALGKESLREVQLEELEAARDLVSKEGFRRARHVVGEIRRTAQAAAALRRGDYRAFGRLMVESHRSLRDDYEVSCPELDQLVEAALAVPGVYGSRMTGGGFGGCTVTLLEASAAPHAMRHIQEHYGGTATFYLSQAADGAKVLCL
Methanococcus maripaludis chaperonin (MmCpn), sequence (Q6LX38 1-543): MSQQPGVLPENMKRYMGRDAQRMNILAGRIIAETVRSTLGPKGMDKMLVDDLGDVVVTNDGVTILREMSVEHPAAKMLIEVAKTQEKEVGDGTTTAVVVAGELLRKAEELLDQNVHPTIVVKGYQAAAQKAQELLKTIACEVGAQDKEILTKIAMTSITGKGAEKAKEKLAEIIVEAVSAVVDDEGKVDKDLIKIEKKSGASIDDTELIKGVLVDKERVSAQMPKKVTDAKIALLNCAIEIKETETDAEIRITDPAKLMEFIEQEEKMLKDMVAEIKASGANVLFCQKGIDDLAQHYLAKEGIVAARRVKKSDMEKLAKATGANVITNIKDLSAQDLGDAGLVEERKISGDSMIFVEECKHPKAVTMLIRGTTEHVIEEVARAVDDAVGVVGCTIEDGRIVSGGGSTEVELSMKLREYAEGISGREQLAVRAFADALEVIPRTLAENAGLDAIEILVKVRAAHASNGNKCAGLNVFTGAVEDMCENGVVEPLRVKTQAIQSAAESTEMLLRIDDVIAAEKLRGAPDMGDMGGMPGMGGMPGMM
Peptidyl-prolyl cis-trans isomerase NIMA-interacting 1 (Homo sapiens), sequence (Q13526 whole entry, looked up): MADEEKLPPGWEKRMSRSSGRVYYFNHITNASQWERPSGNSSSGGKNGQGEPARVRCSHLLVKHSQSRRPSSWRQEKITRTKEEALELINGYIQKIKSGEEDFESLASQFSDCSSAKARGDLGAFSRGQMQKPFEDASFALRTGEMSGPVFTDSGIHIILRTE
Thyrotropin-releasing hormone receptor (Homo sapiens), sequence (P34981 whole entry, looked up): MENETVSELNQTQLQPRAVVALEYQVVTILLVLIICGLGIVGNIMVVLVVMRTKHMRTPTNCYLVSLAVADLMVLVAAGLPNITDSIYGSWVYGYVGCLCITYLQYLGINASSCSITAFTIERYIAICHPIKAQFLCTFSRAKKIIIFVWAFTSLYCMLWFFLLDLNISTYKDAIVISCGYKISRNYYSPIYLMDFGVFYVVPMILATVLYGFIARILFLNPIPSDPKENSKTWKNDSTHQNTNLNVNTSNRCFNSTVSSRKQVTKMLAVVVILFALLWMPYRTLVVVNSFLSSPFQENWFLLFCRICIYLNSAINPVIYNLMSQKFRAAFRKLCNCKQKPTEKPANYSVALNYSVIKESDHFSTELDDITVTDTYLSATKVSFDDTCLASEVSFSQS

`Nc1nc(N)c(N=O)c(OCC2CCCCC2)n1`: the outcome in test [1], in [2], in [5], in [7] and in [8] was inactive. Moreover, the Potency result in [3], in test [4], in [6], in test [9], in test [10] and in [11] was “inactive” in each case. Also, the Potency result in [12] is “inactive”. For the same compound, the viability change in [6] is -2.98%.

Turning to `CCCCN(CCCC)CCC(O)c1cc2c(Cl)cc(Cl)cc2c2cc(C(F)(F)F)ccc12` (stereo not given), the result in test [13] was inactive.

Consider `CCc1nc(N)nc(N)c1-c1ccc(Cl)cc1`, for which, in [11], the Potency result was “inactive”.

Consider `CCCCc1ccc2nc(NC(=O)OC)[nH]c2c1`, for which the Potency entry in [11] is “inactive”.

Regarding `Nc1cc(C(Cl)=C(Cl)Cl)c(S(N)(=O)=O)cc1S(N)(=O)=O`, the compound was called inactive in test [13].

Take `Cc1ncc([N+](=O)[O-])n1CC(C)O` (stereo not given): the call in [13] was inactive. Moreover, the Potency entry in test [11] is “inactive”.

`COc1ccc(C2(C#N)CCC(C(=O)O)CC2)cc1OC1CCCC1` (stereo not given): the call in [13] was inactive. In test [11], the Potency entry is “inactive”.

As to `CN1C(C(=O)Nc2ccccn2)=C(O)c2sccc2S1(=O)=O`, the compound was classed as inactive in test [13]. Besides, in test [11], the Potency entry was “inactive”.

With `Cc1c(C(=O)NN2CCCCC2)nn(-c2ccc(Cl)cc2Cl)c1-c1ccc(Cl)cc1`, the call in test [13] was inactive.

As for `O=C(O)CCNC(=O)c1ccc(N=Nc2ccc(O)c(C(=O)O)c2)cc1`, the outcome in test [13] was inactive.

As for `O=C(NCCO[N+](=O)[O-])c1cccnc1`, the compound was called inactive in [13]. In addition, the Potency entry in [11] is “inactive”.

Regarding `CCC(C)(Oc1ccc(C2(c3ccc(OC(C)(CC)C(=O)O)cc3)CCCCC2)cc1)C(=O)O` (stereo not given), the outcome in [13] was inactive. Besides, the Potency result in [11] was “inactive”.

On to `Cc1cc(=O)oc2cc(O)ccc12`, for which the call in [13] was inactive. Besides, in test [11], the Potency result is “inactive”.

`O=C(CS(=O)Cc1ccco1)NCC=CCOc1cc(CN2CCCCC2)ccn1` (stereo not given): in test [13], the compound was classed as inactive. Moreover, in [11], the Potency entry was “inactive”.

Regarding `CC(C)c1ccc2oc3nc(N)c(C(=O)O)cc3c(=O)c2c1`, in [13], the compound was classed as inactive.

For the compound `O=P(O)(O)C(O)(Cn1ccnc1)P(=O)(O)O`, the outcome in test [13] was inactive. Besides, in [11], the Potency entry is “inactive”.

`C[C@]12CCC(=O)C=C1CC[C@@H]1[C@H]2[C@@H](O)C[C@@]2(C)[C@H]1CC[C@]2(O)C(=O)CO`: in test [13], the outcome was inactive. In addition, the Potency entry in test [11] is “inactive”.

For `O=C(NCC1CCCCN1)c1cc(OCC(F)(F)F)ccc1OCC(F)(F)F` (stereo not given), the compound was classed as inactive in [14] and in [16]. In test [15], the activation was -4.44% (inactive). Also, the Potency entry in test [17] and in [11] was “inactive” in each case.

Regarding `CC(C)(S)[C@@H](N)C(=O)O`, the result in test [13] was inactive. Also, in test [11], the Potency result was “inactive”.

In the case of `O=C(O)c1cn(-c2ccc(F)cc2)c2cc(N3CCNCC3)c(F)cc2c1=O`, the outcome in [13] was inactive. In addition, the Potency entry in [11] was “inactive”.

With `CCCCCCCCOc1ccccc1C(=O)Nc1ccc(C(=O)OCC[N+](C)(CC)CC)cc1`, in test [11], the Potency was 79.4 µM (active).

On to `Cc1cc(C2CCCCC2)n(O)c(=O)c1`, for which the call in test [13] was inactive.

For `CCN(CCO)CCCC(C)Nc1ccnc2cc(Cl)ccc12` (stereo not given), the compound was classed as inactive in test [13]. For the same compound, the Potency result in test [11] was “inactive”.

Regarding `O=c1oc2cc(O)ccc2s1`, the outcome in [13] was inactive. The Potency entry in test [11] is “inactive”.

Regarding `Cc1nc2n(c(=O)c1CCN1CCC(c3noc4cc(F)ccc34)CC1)CCCC2`, the compound was classed as inactive in test [14] and in test [16]. Moreover, in test [15], the activation is 0.938% (inactive). Further, the Potency result in test [17] and in test [11] was “inactive” in each case.

For the compound `O=C(c1ccccc1)c1ccc2n1CCC2C(=O)O` (stereo not given), the call in [1], in [2], in test [5], in [7], in test [16] and in test [8] was inactive. The compound was called inactive in test [19]. The Potency result in test [3], in test [4], in test [18], in [6], in test [17] and in test [9] was “inactive” throughout. In addition, the Potency entry in test [10], in test [11] and in test [12] was “inactive” in each case. Besides, the viability change in test [6] turned out to be 0.0927%.

Take `CN(c1nccc(=O)[nH]1)C1CCN(c2nc3ccccc3n2Cc2ccc(F)cc2)CC1`: the compound was classed as inactive in test [13]. Moreover, the Potency entry in test [11] was “inactive”.

Turning to `CCC[C@@H]1C[C@@H](C(=O)N[C@@H]([C@H]2O[C@H](SC)[C@H](O)[C@@H](O)[C@H]2O)[C@@H](C)O)N(C)C1`, in [13], the compound was classed as inactive. Also, the Potency entry in test [11] was “inactive”.

As for `CC(=O)N1CCN(c2ccc(OC[C@H]3CO[C@](Cn4ccnc4)(c4ccc(Cl)cc4Cl)O3)cc2)CC1`, the compound was classed as inactive in test [1], in test [14], in test [7], in test [16] and in [8]. For the same compound, the Potency entry in test [3], in test [17], in test [9] and in test [10] was “inactive” each time.

For `Nc1cccc2c1CN(C1CCC(=O)NC1=O)C2=O` (stereo not given), in test [13], the compound was classed as inactive. Besides, the Potency result in [11] was “inactive”.
